Each structure is given as a SMILES string. In all, about 360,000 compounds went through this assay and about 10,000 (2.8%) were called active. Roughly 4% stayed inconclusive and do not appear here. The entries come from a sample that favours actives as a whole. Unmarked numbers belong to inactive results. Calls follow the shape of the dose curve; as a rule, active = well fitted inhibition curve with a large enough effect; inconclusive = small, poorly fitted or top-dose-only effect; inactive = flat fitted curve, though single readings scatter.
% is scaled to controls: 0 for no effect and ±100 for the full control effect; potency is read from the fitted curve at half-maximal effect.

Chain of Serine/threonine-protein kinase PLK1 (Homo sapiens) (P53350 whole entry, looked up, the tested form may be a part): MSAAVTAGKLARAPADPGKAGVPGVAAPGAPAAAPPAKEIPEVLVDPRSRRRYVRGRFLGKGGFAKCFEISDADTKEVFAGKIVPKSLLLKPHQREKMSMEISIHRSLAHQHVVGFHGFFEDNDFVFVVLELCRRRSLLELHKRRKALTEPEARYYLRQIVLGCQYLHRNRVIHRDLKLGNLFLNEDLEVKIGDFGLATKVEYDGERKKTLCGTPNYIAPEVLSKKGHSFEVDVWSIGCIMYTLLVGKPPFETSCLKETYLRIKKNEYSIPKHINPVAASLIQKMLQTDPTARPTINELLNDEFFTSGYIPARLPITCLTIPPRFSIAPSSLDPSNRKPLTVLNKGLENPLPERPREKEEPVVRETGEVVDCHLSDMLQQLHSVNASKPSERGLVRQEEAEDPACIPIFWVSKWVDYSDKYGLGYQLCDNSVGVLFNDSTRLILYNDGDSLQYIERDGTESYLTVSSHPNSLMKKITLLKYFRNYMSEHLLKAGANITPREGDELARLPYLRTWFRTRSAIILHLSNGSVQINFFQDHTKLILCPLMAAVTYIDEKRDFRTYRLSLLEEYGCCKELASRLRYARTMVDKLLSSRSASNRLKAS

This test has as its target Serine/threonine-protein kinase PLK1 (Homo sapiens) (UniProt P53350). Kind of test: qHTS for Inhibitors of PLK1-PDB (polo-like kinase 1 - polo-box domain): Primary Screen. Also: nearly all actives have a fitted effect of over 65% in size. As to max response, negative = inhibition: series mostly up to about 57 µM. The following applies: Plk1 PBD binding of FITC phosphopeptide, fluorescence polarization. The source says:
The polo-like kinase 1 (Plk1) is a member of a conserved subfamily of serine / threonine protein kinases that plays a pivotal roles in cell proliferation. It has a C-terminal non-catalytic region called the polo-box domain (PBD) that plays a crucial role in the subcellular localization of the Plk1. […] Furthermore, depletion of the overexpressed Plk1 by RNAi efficiently induces apoptotic cell death in cancer and reduces tumor growth in mouse xenograft models. Thus, targeting Plk1 is an appealing strategy for anti-cancer therapy. Therefore, this project aimed to screen the Molecular Libraries Small Molecule Repository (MLSMR) using a novel approach to find inhibitors that target the Plk1 PBD instead of the conventional N-terminal catalytic domain. This project employed a fluorescence polarization (FP) assay using a FITC-conjugated phospho-9-mer (p-9-mer) peptide and purified human Plk1 PBD protein. The identified small molecule inhibitors of Plk1 PBD can then further be developed into useful tools for biomedical and clinical research that complements or replaces current relevant disease therapy. NIH Chemical Genomics Center [NCGC] NIH Molecular Libraries Probe Centers Network [MLPCN] MLPCN Grant: MH100728 Assay Submitter (PI): Kyung Lee, NCI
Four microliter of 25 nM FITC-p-9-mer + 60 nM Plk1 PBD in buffer solution (final concentrations 25 nM and 60 nM respectively) or 4 uL of 25 nM FITC-p-9-mer (final concentration 25 nM) in buffer will be dispensed into a 1,536 Greiner medium-binding black solid plate. Small molecules at final concentrations of 18 nM to 57 uM and positive control phospho-9-mer (sequence: Ac-PPLHSpTAI-NH2) at final concentrations 26 nM to 57 uM and phospho-13-mer (sequence: Ac-[…]pTAI-NH2) at final concentrations of 1 nM to 2.3 uM will be pin-transferred (23 nL) to the plate via a Kalypsys pin-tool robotics equipped with a 1,536-pin array. The reaction plate will be centrifuged for 1 min at 1000 rpm and incubated at room temperature for 10 min. The FITC fluorescence signals will be read using the PerkinElmer ViewLux plate reader at 480 / 20 nm excitation and 540 / 20 nm S and P polarization emission wavelengths. Reagent bottles will be kept submerged into 4 °C recirculating chiller bath and all liquid lines will be covered with aluminum foil to minimize degradation. Library plates will be screened starting from the lowest to the highest concentrations to minimize compound carryover. Vehicle only plates, with DMSO being pin-transferred instead of compound solutions, will be included regularly throughout the screen to record any systematic shifts in assay signal.
(In general: In qHTS, concentration-response curves come from the screen itself.)
For `NS(=O)(=O)c1ccc(NC(=S)NNC(=O)c2cccs2)cc1`, the Potency is 29.9 µM (active).
On to `COCOc1cccc(CN2CCC(C)(Oc3ccc(SC)cc3)C2)c1` (centres undefined), for which the max response, negative = inhibition is -0.463%.
The same measure, in the same setting: the figure for `Cc1csc(NC(=O)C2=COCCO2)n1` is -3.95%; for `CC1(C(=O)NCc2ccccc2)CN(S(C)(=O)=O)CC(=O)N1CC(F)(F)F` (centres undefined) it is 3.31%; for `CCOc1cc(/C=N/O)ccc1OCc1ccccc1F` it is 5.59%.
The same measure, in the same setting: under `O=C(O)c1ccccc1NC(=O)c1ccccc1-c1ccccc1C(=O)O` stands -6.65%; under `COc1ccc(-c2ccc(CN3C(CC(C)C)C(=O)N(Cc4cn(CC5CCCCC5)nn4)CCS3(=O)=O)cc2)cc1` (centres undefined), -10.4%.
Turning to `Cc1ccnc(NS(=O)(=O)c2ccc(NC(=O)c3ccc(S(=O)(=O)N(C)C)cc3)cc2)n1`, the Potency was 26.7 µM (active).
As to `O=C(CNC(=O)N1CC(=O)Nc2ccccc21)Nc1ccc(Br)cc1F`, the max response, negative = inhibition is -4.26%.
Same read-out and setting: the figure for `CCc1nc2ccc(C(=O)N3CCN(S(=O)(=O)CC)CC3)cn2c1N(C=O)CCC(C)C` is -4.19%; for `COc1ccc(NC2CCCN(C(=O)c3ccccc3-c3ncc[nH]3)C2)cc1` (centres undefined) it is -9.12%.
Consider `CCCC1(C(=O)OCC)NC(c2ccc(N(C)C)cc2)C2C(=O)N(c3ccc4c(c3)OCCO4)C(=O)C21` (centres undefined), for which the max response, negative = inhibition is 0.149%.
For `C=C1c2c(Cl)ccc(O)c2C(O)=C2C(=O)[C@]3(O)C(O)=C(C(N)=O)C(=O)[C@@H](N(C)C)[C@@H]3[C@@H](O)C12` (some centres undefined), the Potency is 23.8 µM (active).
Consider `CCn1c(SCC(=O)c2ccc(Cl)s2)nnc1-c1cccs1`, for which the max response, negative = inhibition is -17.2%.
For `Cc1[nH][nH]c(=O)c1C(c1ccc(-c2ccc(Cl)cc2)o1)c1c(C)[nH][nH]c1=O`, the Potency is 26.7 µM (active).
Consider `Cc1ccc(S/C(=N\S(=O)(=O)c2ccc(Cl)cc2)c2ccccc2)cc1`, for which the Potency was 2.67 µM (active).
For the compound `COc1ccc(Cc2n[nH]c(=S)n2NC(=O)Nc2ccc(C)cc2)cc1`, the max response, negative = inhibition is -9.65%.
Same read-out and setting: under `FC(F)(F)c1ccccc1Cc1c(-c2ccccc2)nc2c3ccccc3ccn12` stands 5.06%.
The same measure, in the same setting: under `CC(=O)N1Cc2cc(C(=O)NCc3cccc(F)c3)nc(-c3cccc(C4=CCCC4)c3)c2[C@H]1CCO` stands -3.4%.
As to `Cc1nc(Cl)c(C#N)c2c1CCCC2`, the max response, negative = inhibition is -17.7%.
Same read-out and setting: under `O=C(COc1ccc(S(=O)(=O)N2CCCC2)cc1[N+](=O)[O-])N1CCCCC1` stands 0.94%.
As for `CN(C)CCOC1c2ccccc2-c2ccccc21`, the Potency was 29.9 µM (active).
As to `S=c1[nH]c2ccccc2c2ccccc12`, the Potency was 18.9 µM (active).
On to `CCOC(=O)N1CCN(C(=O)C(=O)Nc2sc3c(c2C#N)CC(C)(C)OC3)CC1`, for which the max response, negative = inhibition was -23.2%.
Still for that read-out and setting: the figure for `NS(=O)(=O)c1ccc(CNC(=O)c2cccc(Oc3ccccc3)c2)cc1` is -1.88%; for `CCOc1ncccc1C(=O)Nc1ccc(S(=O)(=O)Nc2nc(C)cc(C)n2)cc1` it is 0.589%.
Same read-out and setting: under `COC(=O)c1ccc(/C=N/N2C(C)CCCC2C)cc1` (centres undefined) stands -11.6%.
In the case of `CCOC(=O)C(=Cc1ccccc1)C(=O)c1ccccc1`, the max response, negative = inhibition was -10.7%.
`COc1ccc([C@H]2CC(=O)C[C@@H](CCn3cc(CC4CCCC4)nn3)O2)cc1`: the max response, negative = inhibition is 2.62%.
Still for that read-out and setting: the figure for `COc1ccc(C=C2CCC3C(CCCC34OCCO4)C2=O)cc1` (centres undefined) is -14.1%; for `CCOc1ccc(NC(=O)C(C)N2C(=O)c3ccccc3C2=O)cc1` (centres undefined) it is -11.1%.
`CCN(C(=O)CSc1ncn[nH]1)c1cccc2ccccc12`: the max response, negative = inhibition is -2.53%.
On the same count and under the same terms, the figure for `COc1ccc(-c2cc(C(=O)N3CCN(c4ccc(F)cc4)CC3)no2)cc1` is -9.29%.
In the case of `COc1ccc(-c2csc(Nc3cccc(C)n3)n2)cc1OC`, the max response, negative = inhibition was 8.19%.
Still for that read-out and setting: the figure for `COC(=O)c1ccc2nc(-c3ccc(OC)c(OC)c3)c(Cc3ccccc3)n2c1` is -13.8%; for `Cc1ccc(NC(=O)c2ccco2)cc1` it is -4.07%.
On the same count and under the same terms, under `CCCc1cc(=O)oc2c(C)c(OCC(=O)Nc3ccccn3)ccc12` stands 7.66%.
For `COc1cccc(Nc2nnc(SCC(=O)N3CC(=O)Nc4ccccc43)s2)c1`, the Potency is 26.7 µM (active).
On to `CCOc1ccc(-n2c(N)c(C(=O)NCC3CCCO3)sc2=S)cc1` (centres undefined), for which the Potency was 23.8 µM (active).
For `N#Cc1c(C(F)(F)F)cc(-c2ccccc2)nc1SCC(=O)N1CCOCC1`, the max response, negative = inhibition was -6.59%.
Same read-out and setting: under `CC(C)(C)C1CCC(=O)N2CCC[C@]2(c2ccccc2)C1` (some centres undefined) stands -8.62%; under `COc1ccc(NC(=O)C2C3CCC(O3)C2C(=O)O)cc1OC` (centres undefined), 4.35%.
As to `CCc1c(N=O)c(-c2ccccc2)n(O)[n+]1[O-]`, the max response, negative = inhibition is -2.08%.
The same measure, in the same setting: under `CC(c1ccco1)N(C(=O)Nc1ccccc1)C1CCCCC1` (centres undefined) stands -2.64%.

Source of the values: PubChem BioAssay AID720504 (National Center for Advancing Translational Sciences (NCATS), 2013).
